Laboratory results from PubChem BioAssay (NCI).
Compounds without any hit were thinned out: in the full panel of roughly 83,000, 20% have a hit.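 Interpretation: 100, growth as untreated; towards 0, rising growth inhibition; 0, no net growth; 0 to -100, cell death. Compounds scoring below 10 were considered active.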 The source made the active and inactive calls.

Experiments:
Experiment in all cases: NCI-60 one-dose screen, 48 h (100 = growth as untreated, 0 = no growth, -100 = all killed)
Details in all cases: 10 µM unless noted
[1] = system: DU-145 prostate
[2] = system: K-562 leukemia
[3] = system: MALME-3M melanoma
[4] = system: MDA-MB-231 breast
[5] = system: RXF 393 renal
[6] = system: SF-268 CNS
[7] = system: SF-539 CNS
[8] = system: UACC-257 melanoma
[9] = system: M14 melanoma
[10] = system: HCT-15 colon
[11] = system: HT29 colon
[12] = system: SNB-75 CNS
[13] = system: SNB-19 CNS
[14] = system: U251 CNS
[15] = system: PC-3 prostate
[16] = system: UACC-62 melanoma
[17] = system: SK-MEL-28 melanoma
[18] = system: SK-MEL-5 melanoma
[19] = system: LOX IMVI melanoma

Measured: growth

Fc1ccc2nc(-c3cc(-c4ccc5c(c4)OCO5)n[nH]3)[nH]c2c1
inactive: [1] 78.3% | [2] 15.5% | [3] 57.7% | [4] 67.6% | [5] 63.1% | [6] 77.5% | [7] 56.3% | [8] 84.9% | [9] 49.5% | [10] 57.5% | [11] 61.6% | [12] 35.6% | [13] 72.1% | [14] 41.1% | [15] 23.3% | [16] 53.7% | [17] 75.3%

CC(C)=CCC/C(C)=C/CC/C(C)=C/CSC[C@H](NC(=O)CCCCCN1CCN(C)CC1)C(=O)NC1CCCCCC1
inactive: [1] 53% | [5] 80.3% | [6] 75.1% | [7] 82.9% | [8] 76.2% | [9] 83.7% | [12] 73.8% | [13] 81% | [14] 33.2% | [15] 51.9% | [18] 79.9% | [19] 25.3%
active: [2] -17.4% | [3] -13.7% | [4] -89.1% | [10] 0.0874% | [11] -48.3% | [16] 3.45% | [17] -56%

COc1ccc(-c2nc3ncccn3c2-c2nc3ccc(Br)cc3[nH]2)cc1
inactive: [1] 94.1% | [2] 63.5% | [3] 81.3% | [4] 72.9% | [5] 74.1% | [6] 99.6% | [7] 82.8% | [8] 92.6% | [9] 90.5% | [10] 84.6% | [11] 88.9% | [12] 86.8% | [13] 89.9% | [14] 89.7% | [15] 65.5% | [18] 74.9% | [16] 76.5% | [17] 92.6%

CN1CCN(c2nc(-c3cccc4ccccc34)nc3sc4c(c23)CCCCCC4)CC1
inactive: [1] 102% | [2] 85.3% | [3] 81.3% | [4] 61.8% | [5] 60.9% | [6] 82% | [7] 86% | [8] 94.4% | [10] 91.8% | [11] 71.2% | [12] 49.1% | [13] 91.5% | [14] 66.4% | [15] 56.7% | [18] 85.3% | [16] 87.6% | [19] 95.1% | [17] 98.1%

COc1cc(-c2cc(-c3nc4ccc(F)cc4[nH]3)[nH]n2)cc(OC)c1OC
active: [2] 0.735% | [3] 7.29% | [15] -18.1% | [18] -50.2% | [16] -25.4% | [17] 7.54%
inactive: [1] 35.5% | [4] 49.4% | [5] 36.5% | [6] 36.4% | [7] 52.6% | [8] 29.6% | [9] 21.5% | [10] 24.1% | [11] 69.3% | [12] 15.2% | [13] 70.8% | [14] 46.2%

Cc1ccc(Nc2c(C(N)=O)cnc3ccc(S(=O)(=O)Nc4cc(C)on4)cc23)cc1
inactive: [1] 109% | [2] 117% | [3] 108% | [4] 99.5% | [5] 105% | [6] 104% | [7] 92.7% | [8] 101% | [10] 108% | [11] 98.3% | [12] 81% | [13] 94.7% | [14] 95.6% | [15] 86.5% | [18] 99% | [16] 91.8% | [19] 95.8% | [17] 101%

CCCC(=O)N1CCCCC1CC (configuration not stated)
inactive: [1] 106% | [2] 87.5% | [3] 118% | [4] 115% | [5] 115% | [7] 87.5% | [8] 90.6% | [9] 114% | [10] 99.4% | [11] 106% | [12] 92% | [13] 112% | [14] 91.8% | [15] 92.5% | [18] 117% | [16] 111% | [19] 105% | [17] 112%

COC(=O)[C@@H]1[C@H]2C[C@H]3c4[nH]c5cc(OC)ccc5c4CCN3C[C@@H]2C[C@H](OC(=O)/C=C/c2ccnc(OC)c2)[C@H]1OC
inactive: [1] 91.8% | [2] 99.3% | [3] 67.6% | [5] 92.4% | [6] 84.1% | [7] 90.1% | [8] 78.3% | [10] 71.1% | [11] 75.6% | [12] 53.5% | [13] 86.7% | [14] 78% | [15] 76% | [18] 94.8% | [16] 86.7% | [19] 86.5% | [17] 99.2%
active: [4] -54.6%

COc1cccc(NC(=O)c2sc3nc4c(cc3c2N)C(=O)CCC4)c1
inactive: [1] 11.8% | [3] 50.1% | [4] 14.7% | [5] 41% | [6] 39.2% | [8] 66.5% | [9] 12.5% | [10] 15.7% | [13] 41.6% | [14] 14.3% | [15] 10.5% | [16] 34.5% | [17] 62.9%
active: [2] 5.55% | [7] -7.27% | [11] 4.77% | [12] -0.688% | [18] 3.83%
